# Data published in PMC4336329 (PLoS ONE, 2015).
# In all, about 310,000 compounds went through this assay and about 14,000 (4.5%) showed an effect of 50% or more. Effects have a minus sign here. The sample holds strong results, similar compounds and a random draw of the others, so the mix is not that of the screen.
# Target: human ether-à-go-go-related gene (hERG) potassium channel (human, UniProt Q12809)
# Test: primary screen, population patch clamp on CHO cells stably expressing hERG; higher = less effect of the substance
# 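Also: peak tail current of the secondary pulse compared with the same well before compound.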
# Chain of human ether-à-go-go-related gene (hERG) potassium channel (Q12809 whole entry, looked up): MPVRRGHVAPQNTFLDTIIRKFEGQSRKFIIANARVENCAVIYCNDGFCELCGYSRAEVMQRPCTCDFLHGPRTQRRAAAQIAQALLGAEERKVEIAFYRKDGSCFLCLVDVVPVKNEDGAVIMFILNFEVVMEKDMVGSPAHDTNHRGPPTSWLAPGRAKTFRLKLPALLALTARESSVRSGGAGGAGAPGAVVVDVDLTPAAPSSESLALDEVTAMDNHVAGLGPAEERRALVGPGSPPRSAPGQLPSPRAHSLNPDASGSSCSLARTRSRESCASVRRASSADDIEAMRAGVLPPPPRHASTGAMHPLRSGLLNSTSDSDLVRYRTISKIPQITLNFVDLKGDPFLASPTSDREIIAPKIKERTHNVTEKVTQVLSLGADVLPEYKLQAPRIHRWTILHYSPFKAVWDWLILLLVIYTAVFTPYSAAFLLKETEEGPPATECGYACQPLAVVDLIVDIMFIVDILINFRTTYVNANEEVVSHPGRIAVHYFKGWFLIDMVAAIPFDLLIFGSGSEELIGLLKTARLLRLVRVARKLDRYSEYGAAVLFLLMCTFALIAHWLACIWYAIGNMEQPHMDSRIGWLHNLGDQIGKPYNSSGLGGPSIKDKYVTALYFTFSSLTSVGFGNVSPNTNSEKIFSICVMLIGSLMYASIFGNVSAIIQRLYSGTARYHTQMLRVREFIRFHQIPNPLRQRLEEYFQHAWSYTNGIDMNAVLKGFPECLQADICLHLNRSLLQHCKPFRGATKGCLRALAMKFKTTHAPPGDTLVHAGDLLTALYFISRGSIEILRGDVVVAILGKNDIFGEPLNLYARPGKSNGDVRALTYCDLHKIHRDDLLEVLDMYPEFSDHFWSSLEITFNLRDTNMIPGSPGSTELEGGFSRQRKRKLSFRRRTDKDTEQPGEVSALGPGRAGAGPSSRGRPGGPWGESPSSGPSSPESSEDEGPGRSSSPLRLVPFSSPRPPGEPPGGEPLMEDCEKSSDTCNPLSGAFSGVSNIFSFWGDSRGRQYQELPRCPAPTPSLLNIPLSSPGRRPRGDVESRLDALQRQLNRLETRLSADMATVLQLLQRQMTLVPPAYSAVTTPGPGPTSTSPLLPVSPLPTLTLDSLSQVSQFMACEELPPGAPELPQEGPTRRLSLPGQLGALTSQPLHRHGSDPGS
row,Compound,"hERG current change (%, negative = inhibition) at 10uM"
1,COc1cc(NC(=S)NCc2cccnc2)c(OC)cc1Cl,-27.9%
2,O=C(CN1CCN(Cc2ccccc2)CC1)Nc1ccccc1-c1ccccc1,-89.8%
3,Cn1c(N2C(=O)CC(Cc3ccccc3)C2=O)nc2ccccc21 (centres unmarked),-17.6%
4,CC(=O)NCC(=O)OCc1ccc([N+](=O)[O-])cc1,3.26%
5,Cl.N=c1sccn1CC(=O)Nc1ccc(SC(F)F)cc1,-62.1%
6,O=c1c2ccccc2n2c(-c3cccc(Cl)c3)nnc2n1Cc1ccccc1,-11.8%
7,COCCCn1c(SCC(=O)NC2CCCC2)nnc1-c1ccco1,9.39%
8,C=CCNc1cnn(-c2ccc(C)cc2)c(=O)c1Sc1ccc(C)cc1,-79.4%
9,Cc1cc(NC(=O)CSc2ccc3c(c2)OCCO3)no1,-8.22%
10,CCCCCC(=O)Nc1ccc(-c2csc(C)n2)cc1,18.7%
11,O=C(NCCc1ccccc1)C1CCN(Cc2ccccc2F)CC1.O=C(O)C(=O)O,1.53%
12,CNC(=O)NC(=O)C(C)N1CCN(C/C=C/c2ccccc2)CC1 (centres unmarked),-63%
13,O=C(N/N=C/c1ccncc1)c1ccc(NS(=O)(=O)c2cccs2)cc1,8.88%
14,N#Cc1ccc(OCc2nnc(SCC(=O)c3ccccc3)n2-c2ccccc2)cc1,-40.8%
15,O=C(N/N=C\c1ccc(F)cc1)c1cc(OCC(F)(F)F)ccc1OCC(F)(F)F,-21%
16,COc1cc(C(=O)NC(c2ccccc2)c2ccccc2)cc(OC)c1C,15.2%
17,COc1ccc(NC(=O)Cn2c(=O)oc3cc(S(=O)(=O)N4CCCC4)ccc32)cc1,5.26%
18,Cc1ccccc1N1CCN(Cc2cccc(C(=O)O)c2)CC1.Cl,1.27%
19,Cc1ccc(NC(=O)C2(c3ccccc3)CCOCC2)cc1,9.1%
20,CCOC(=O)c1[nH]c2ccc(OCC)cc2c1NC(=O)CN1CCC2(CC1)OCCO2,-25.7%
21,CC(C)N1CCN(Cc2cnc(-c3ccccc3)s2)CC1CCO (centres unmarked),-9.9%
22,Cc1ccc(N2C(=O)CC(Nc3ccc(Cl)c(S(=O)(=O)N(C)C)c3)C2=O)c(C)c1 (centres unmarked),-4.31%
23,CCCCn1c(SCC(=O)Nc2cccc(OC)c2)nc2ccc(N3CCOCC3)cc2c1=O,-9.77%
24,Cc1ccc2c(c1)N(CCCC(=O)NCCC1=CCCCC1)C(=O)CO2,-9.81%
25,COc1ccc(S(=O)(=O)N(CC(=O)O)c2ccc(C)cc2)cc1,4%

row,Compound,"hERG current change (%, negative = inhibition) at 10uM"
1,COCCCNC(=O)c1cc(Sc2ccc(F)cc2)nc2ccccc12,-26.9%
2,C/C=C/c1ccc(OCC(O)CNCC(c2ccc(OC)cc2)N(C)C)c(OC)c1.O=C(O)C(=O)O (centres unmarked),-66.5%
3,CC1CCCN(C(=O)CNC(=O)Cn2ccc3ccccc3c2=O)C1 (centres unmarked),-5.78%
4,COc1cccc(-c2nc(CS(=O)(=O)CC(=O)Nc3cc(F)ccc3F)c(C)o2)c1,8.16%
5,CC(Oc1ccccc1)c1nnc(N)s1 (centres unmarked),-1.12%
6,COC(=O)c1ccc(CSc2ccc3nnc(-c4ccc(OC)c(OC)c4)n3n2)o1,-15.1%
7,O=C(NC(=S)Nc1ccc(S(=O)(=O)N2CCCCCC2)cc1)c1cccs1,-5.3%
8,CC(=O)Nc1ccc(S(=O)(=O)N2CCC(C(=O)N[C@@H](C)C(=O)NC3CCCC3)CC2)cc1,35.3%
9,COc1ccc(NC(=O)COC(=O)c2cc(Cl)ccc2O)cc1S(=O)(=O)N1CCCCC1,10.5%
10,c1ccc(Cc2noc(CN3CCN(CCOc4ccccc4)CC3)n2)cc1,-40.9%
11,COc1ccc(CSC2=NCCN2)cc1Br,1.43%
12,O=C1NC(=O)C(=Cc2cc([N+](=O)[O-])ccc2N2CCCCC2)C(=O)N1,7.84%
13,COc1ccc(-c2cc3ccccc3n2CC(O)CN2CCOCC2)cc1 (centres unmarked),-13.5%
14,Cc1ccc(C(C)C)c(OCCCn2ccnc2C)c1.O=C(O)C(=O)O,-63.8%
15,COc1ccc(N2CCN(C(=O)COC(=O)c3ccc(OC(F)F)cc3)CC2)cc1,-26.5%
16,Cc1ccccc1Nc1ncnc2c1cnn2C,4.92%
17,Cc1ccc(C(=O)NCCN2C3=NC[C@H](Cc4ccc(O)cc4)N3C[C@H]2Cc2ccc(O)cc2)cc1Br,-51.7%
18,O=C(Cc1ccc(F)cc1)NC1CCS(=O)(=O)C1 (centres unmarked),9.36%
19,C[C@]12CC[C@@H]3c4cc(O)c(O)cc4CC[C@H]3[C@@H]1CC[C@@H]2O,24.1%
20,CC(C)CCNC(=O)[C@H](CSCc1ccccc1)N1Cc2ccccc2C1=O,-61%
21,CCN(CC)CCN(Cc1cc2cc3c(cc2[nH]c1=O)OCO3)C(=S)NCC(C)C,-55.1%
22,C/C(=N\NC(=O)CC(C)C)c1c(C(F)(F)F)[nH]n(-c2nc3ccccc3s2)c1=O,8.88%
23,COc1ccc(OC)c(CNC(=O)C(C)n2nc(C)c3c(C)n(-c4ccccc4)nc3c2=O)c1 (centres unmarked),-7.41%
24,Cl.c1ccc(SCCOCCN2CCOCC2)cc1,14.3%
25,Cc1cccc(C)c1NC(=O)C1(N(Cc2ccco2)C(=O)CC2NC(=O)NC2=O)CCCCC1 (centres unmarked),7.25%
